Source: the supplement of paper PMC6555819

Key:
Assay in all cases: PBM binding z-score (relative to random genomic background probes); higher = stronger binding; sequences stand for … in GC…GCGATTGACAGCGTAGAATGAAGG
[1] = tested on: FXR:RXRa (NR concentration 270 nM, RXRa partner concentration 90 nM)
Method in brief: (§1)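 The probes on custom Agilent 4×180K protein-binding microarrays were double-stranded, with 34-nt variable regions bearing direct-repeat seeds, single-nucleotide variants, half-site ablations and random human genomic background sequences. Incubation lasted 1 h with ligand-free nuclear receptor dimers in PBS pH 7.4, 2% milk, 0.02% Triton X-100, 1 mM DTT, 0.2 mg/mL BSA and 0.4 mg/ml salmon testes DNA. Antibodies against each partner (one per run) detected bound dimers, and fluorescence scans were regression-normalized. Binding z-scores take the random background probes as reference.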

[2] = tested on: LXRa:RXRa (NR concentration 270 nM, RXRa partner concentration 90 nM)
Method in brief: as §1

[3] = tested on: LXRa homodimer (NR concentration 270 nM)
Method in brief: as §1

[4] = tested on: LXRb:RXRa (NR concentration 270 nM, RXRa partner concentration 90 nM)
Method in brief: as §1

[5] = tested on: LXRb homodimer (NR concentration 270 nM)
Method in brief: as §1

[6] = tested on: PPARa:RXRa (NR concentration 270 nM, RXRa partner concentration 90 nM)
Method in brief: as §1

[7] = tested on: PPARg:RXRa (NR concentration 180 nM, RXRa partner concentration 90 nM)
Method in brief: as §1

[8] = tested on: PPARg:RXRa 270nM:90nM, anti-RXR (NR concentration 270 nM, RXRa partner concentration 90 nM)
Method in brief: as §1

[9] = tested on: PPARg:RXRa 30nM:10nM, anti-RXR (NR concentration 30 nM, RXRa partner concentration 10 nM)
Method in brief: as §1

[10] = tested on: PPARg:RXRa 90nM:30nM, anti-RXR (NR concentration 90 nM, RXRa partner concentration 30 nM)
Method in brief: as §1

[11] = tested on: PPARg:RXRa DBDmut IVT, anti-RXR (DBD mutation: RXRa K156A/R161A, NR concentration 270 nM, RXRa partner concentration 90 nM)
Method in brief: as §1

[12] = tested on: PPARg:RXRa IVT, anti-PPARg (NR concentration 270 nM, RXRa partner concentration 90 nM)
Method in brief: as §1

[13] = tested on: PPARg DBDmut:RXRa IVT, anti-PPARg (DBD mutation: PPARg1 K132A/R137A, NR concentration 270 nM, RXRa partner concentration 90 nM)
Method in brief: as §1

[14] = tested on: PPARg DBDmut IVT, anti-PPARg (DBD mutation: PPARg1 K132A/R137A, NR concentration 270 nM)
Method in brief: as §1

[15] = tested on: PPARg homodimer (NR concentration 180 nM)
Method in brief: as §1

[16] = tested on: PXR:RXRa (NR concentration 270 nM, RXRa partner concentration 90 nM)
Method in brief: as §1

[17] = tested on: PXR homodimer (NR concentration 270 nM)
Method in brief: as §1

[18] = tested on: RARa:RXR (NR concentration 270 nM, RXRa partner concentration 90 nM)
Method in brief: as §1

[19] = tested on: RARa homodimer (NR concentration 270 nM)
Method in brief: as §1

[20] = tested on: RARb:RXRa (NR concentration 270 nM, RXRa partner concentration 90 nM)
Method in brief: as §1

Sequence | PBM binding z-score [1] | PBM binding z-score [2] | PBM binding z-score [3] | PBM binding z-score [4] | PBM binding z-score [5] | PBM binding z-score [6] | PBM binding z-score [7] | PBM binding z-score [8] | PBM binding z-score [9] | PBM binding z-score [10] | PBM binding z-score [11] | PBM binding z-score [12] | PBM binding z-score [13] | PBM binding z-score [14] | PBM binding z-score [15] | PBM binding z-score [16] | PBM binding z-score [17] | PBM binding z-score [18] | PBM binding z-score [19] | PBM binding z-score [20]
CGTACTAGGTCAAGGACAGTGAATCTCCGCACGC | 3.26 | 2.36 | 0.318 | 1.61 | 0.134 | 3.93 | 6.37 | 5.52 | 2.99 | 4.86 | 7.55 | 7.47 | 2.25 | 1.3 | 2.34 | 1.19 | 0.03 | 2 | 1.16 | 4
ATCTCTAGGTAAGACTCAGTTTAGTGAAGAACGC | 0.613 | 0.734 | 0.489 | 0.362 | 0.843 | -0.0694 | 0.158 | 0.112 | 0.213 | 0.579 | 2.06 | 1.06 | 1.01 | 0.79 | 0.494 | 0.177 | 0.554 | 0.162 | 1.22 | 0.222
GGAACGAGGGCAATCGAGTTGATAGCATGGCGAT | 0.644 | 0.434 | -0.647 | -0.187 | -0.883 | 1.38 | 1.12 | 0.753 | -0.285 | 0.268 | 3.45 | 2.82 | -0.0288 | -1.1 | -0.25 | 3.29 | 0.305 | 0.677 | -0.463 | 1.6
ATCTCTAGGTAACCAGGTTCAGTGAATGCCGAAC | 0.339 | 0.277 | 0.415 | 0.528 | 0.703 | 1.37 | 0.883 | 0.861 | 0.15 | 0.492 | 3.75 | 3.09 | 0.459 | 0.795 | 1.07 | 0.948 | 0.388 | 0.808 | 0.438 | 0.668
ACTAGTTGGTCAGCTGAGGTCACAGACAATTCGG | 2.95 | 3.29 | 1.84 | 3.27 | 0.184 | 3.71 | 1.72 | 2.16 | 0.454 | 1.43 | 1.59 | 2.68 | 0.63 | 0.453 | 2.49 | 5.14 | 1.43 | 4.65 | 0.482 | 3.48
ATCGAAAAGTCGACGAGGTGAGTATACACCGTTT | 0.048 | -0.0396 | -0.471 | 0.0525 | -0.29 | 0.426 | 0.914 | 0.0655 | 0.0856 | -0.125 | -0.448 | 0.432 | 0.0649 | 0.51 | -0.218 | 0.103 | -0.0447 | 0.451 | -0.121 | 0.388
CCTCGGAGGACAGAAGGTCTGAGCTGTCCGCTTT | -0.434 | -0.47 | -0.775 | -1.15 | -1.31 | -0.68 | -0.853 | -0.655 | -1.15 | -1.14 | 0.154 | -0.94 | -1.16 | -2.11 | -0.0745 | -0.674 | -0.886 | -0.544 | -0.761 | 0.519
TTACCCAGGTGAAAGGTCGTTGATGCACGCCTTG | 2.92 | 3.07 | 0.858 | 2.75 | -0.247 | 5.24 | 9.35 | 8.61 | 7.49 | 10.2 | 3.16 | 5.28 | 1.04 | 0.584 | 2.1 | 3.69 | 0.742 | 4.9 | -0.211 | 2.46
CATTACGGGTCACTCCAGGTTATAGCATCGGAGT | 5.62 | 7.54 | 4.42 | 5.55 | 1.54 | 4.96 | 4.53 | 4.77 | 1.56 | 3.53 | 3.99 | 4.96 | 1.72 | 1.65 | 2.09 | 5.11 | 0.705 | 3.78 | 0.9 | 3.97
ACAGACAGGTGAGTGAAAGTAACTCAGCTGGACG | 0.0251 | 0.239 | -0.514 | -0.461 | -0.641 | -0.0542 | 0.742 | -0.29 | -0.67 | -0.542 | 0.546 | 0.438 | -0.222 | 0.175 | -1.05 | -0.413 | -0.648 | 0.2 | -0.554 | 0.304
TATATTAGTTGAAGGGCAACCGACGAGTCCGTTT | 0.481 | 0.797 | 0.861 | 0.474 | 1.01 | 0.509 | 0.844 | 1.23 | 0.993 | 1.22 | 0.182 | 0.973 | 1.48 | 1.13 | 1.26 | 0.629 | 0.738 | 0.321 | 1.47 | 1.68
ATCTCTAGGTAAAGATGGTTCAGTGAATGCAAAT | -0.0028 | 0.987 | 0.171 | 0.3 | 0.169 | 0.594 | 0.37 | 0.607 | 0.44 | 0.679 | 1.87 | 1.65 | 0.333 | 0.863 | 0.000234 | 0.269 | 0.428 | 0.492 | 0.88 | -0.00416
GCTAGCAGGCCATTTGGGTCACTCAGTGACGGGC | 0.0736 | -0.00862 | -0.609 | -0.133 | -1.43 | 1.14 | 0.272 | 0.402 | -0.825 | -0.0196 | 1.94 | 2.44 | -0.601 | -0.52 | -0.213 | 0.3 | -0.321 | 0.684 | -0.725 | 1.44
GCTCGGAGGACAAGCTCAGAGCTTTGTCCGTAGA | -0.583 | -0.885 | -0.935 | -0.784 | -0.639 | -0.425 | -1.69 | -1.3 | -1.5 | -1.33 | -0.93 | -0.339 | -0.667 | -0.738 | -0.886 | -0.742 | -0.896 | -0.828 | -1.84 | 0.862
ACTATTAGTTGACCTAGGGCAACCGATACGACGC | 1.76 | 2.47 | 2.09 | 2.31 | 1.09 | 2.52 | 1.71 | 1.48 | 0.386 | 0.958 | 1.31 | 2.56 | 0.917 | 1.25 | 1.64 | 2.05 | 0.901 | 2.79 | 0.637 | 2.18
